Results: PubChem BioAssay (EPA / NIEHS)
Active and inactive are the calls of the source. How the source made its calls: active means hit-call score of the fitted dose curve at least 0.9, where 1 is the maximum; inactive means score below 0.9.

How the values were obtained:
Conditions in all cases: mRNA level, 48 h; actives raise or lower the signal
CYP2C9 (gene 1559) = assay: LTEA_HepaRG_CYP2C9: Life Technologies and Expression Analysis (LTEA) Assay for CYP2C9 using HepaRG (AID 2283484)
Method in brief: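 Eight-point concentration-response (highest 100 uM, half-log dilutions) in HepaRG cells for 48 h; CYP2C9 expression by qRT-PCR normalized to ACTB, GAPDH, POLR2A. Bidirectional fit, DMSO baseline.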

CYP2E1 (gene 1571) = assay: LTEA_HepaRG_CYP2E1: Life Technologies and Expression Analysis (LTEA) Assay for CYP2E1 using HepaRG (AID 2283485)
Method in brief: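 Readout is qRT-PCR of CYP2E1 mRNA, normalized to three housekeeping genes and fitted bidirectionally against 0.5% DMSO. HepaRG cells were dosed 48 h at eight concentrations, highest 100 uM with half-log dilutions.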

CYP4A11 (gene 1579) = assay: LTEA_HepaRG_CYP4A11: Life Technologies and Expression Analysis (LTEA) Assay for CYP4A11 using HepaRG (AID 2283486)
Method in brief: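 Readout is CYP4A11 transcript level by qRT-PCR, normalized to three housekeeping genes and fitted bidirectionally against 0.5% DMSO. Human HepaRG cells were treated 48 h, in duplicate, with an 8-point half-log series topping at 100 uM.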

[1] = read-out: Cytochrome P450 3A4 (Homo sapiens) (UniProt P08684); assay: LTEA_HepaRG_CYP3A4: Life Technologies and Expression Analysis (LTEA) Assay for CYP3A4 using HepaRG (AID 2283487)
Method in brief: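 Differentiated HepaRG cells, plated 48 h, then dosed 48 h in serum-free induction medium with 0.5% DMSO, 8 half-log concentrations up to 100 uM, duplicate. CYP3A4 mRNA by qRT-PCR, normalized to ACTB/GAPDH/POLR2A; bidirectional fit versus DMSO.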

[2] = read-out: DNA damage-inducible transcript 3 (DDIT3), DDIT3 (gene 1649); assay: LTEA_HepaRG_DDIT3: Life Technologies and Expression Analysis (LTEA) Assay for DNA damage-inducible transcript 3 (DDIT3) using HepaRG (AID 2283488)
Method in brief: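 Cells are human HepaRG liver cells treated for 48 h with eight half-log concentrations up to 100 uM in 0.5% DMSO. Transcript levels come from qRT-PCR normalized to three housekeeping genes, with activity fitted in both directions relative to vehicle.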

[3] = read-out: Early growth response protein 1 (EGR1) transcription factor, EGR1 (gene 1958); assay: LTEA_HepaRG_EGR1: Life Technologies and Expression Analysis (LTEA) Assay for Early growth response protein 1 (EGR1) transcription factor using HepaRG (AID 2283490)
Method in brief: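 EGR1 expression change in human HepaRG after 48 h chemical exposure, assessed by housekeeping-normalized qRT-PCR; concentration-response up to 100 uM, fitted in both directions against DMSO controls.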

[4] = read-out: Ezrin (EZR), EZR (gene 7430); assay: LTEA_HepaRG_EZR: Life Technologies and Expression Analysis (LTEA) Assay for Ezrin (EZR) using HepaRG (AID 2283491)
Method in brief: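 EZR transcript levels came from Fluidigm qRT-PCR and were normalized to three housekeeping genes after 48 h chemical exposure of HepaRG cells. Dosing used an 8-point half-log series with a 100 uM top concentration in 0.5% DMSO, tested in duplicate; both directions were fitted versus vehicle.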

[5] = read-out: Cytochrome P450 3A7 (Homo sapiens) (UniProt P24462); assay: LTEA_HepaRG_CYP3A7: Life Technologies and Expression Analysis (LTEA) Assay for CYP3A7 using HepaRG (AID 2283492)
Method in brief: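 CYP3A7 transcript measured by qRT-PCR (ACTB, GAPDH, POLR2A normalization) after 48 h chemical exposure of HepaRG cells in duplicate. Eight half-log concentrations, maximum 100 uM, 0.5% DMSO vehicle; bidirectional curve fitting against DMSO baseline.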

CYP3A5 (gene 1577) = assay: LTEA_HepaRG_CYP3A5: Life Technologies and Expression Analysis (LTEA) Assay for CYP3A5 using HepaRG (AID 2283493)
Method in brief: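 Human HepaRG hepatic cells receive 48 h chemical treatment at eight concentrations (half-log steps from 100 uM) in 0.5% DMSO. Expression of CYP3A5 is quantified by Fluidigm qRT-PCR and normalized to three reference genes.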

[6] = read-out: Fatty Acid-Binding Protein 1 (FABP1), FABP1 (gene 2168); assay: LTEA_HepaRG_FABP1: Life Technologies and Expression Analysis (LTEA) Assay for Fatty Acid-Binding Protein 1 (FABP1) using HepaRG (AID 2283494)
Method in brief: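 Values reflect bidirectional concentration-response fitting of FABP1 mRNA change against 0.5% DMSO controls. Human HepaRG cultures received eight half-log doses (top 100 uM) for 48 h; expression quantified by TaqMan qRT-PCR with housekeeping-gene normalization.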

[7] = read-out: Glutathione S-Transferase (GSTA2), GSTA2 (gene 2939); assay: LTEA_HepaRG_GSTA2: Life Technologies and Expression Analysis (LTEA) Assay for Glutathione S-Transferase (GSTA2) using HepaRG (AID 2283497)
Method in brief: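 Oxidative-stress marker GSTA2 is quantified by TaqMan qRT-PCR in HepaRG cultures treated 48 h across an eight-point range to 100 uM. Expression is normalized to endogenous controls and compared with 0.5% DMSO vehicle.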

[8] = read-out: Glutamate-cysteine ligase catalytic (GCLC), GCLC (gene 2729); assay: LTEA_HepaRG_GCLC: Life Technologies and Expression Analysis (LTEA) Assay for Glutamate-cysteine ligase catalytic (GCLC) using HepaRG (AID 2283498)
Method in brief: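 Oxidative-stress marker GCLC is measured as mRNA change in human HepaRG liver cells after 48 h chemical treatment in 0.5% DMSO, eight concentrations from 100 uM. Activity is fitted bidirectionally against vehicle.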

[9] = read-out: growth arrest and DNA damage 45 (GADD45G), GADD45G (gene 10912); assay: LTEA_HepaRG_GADD45G: Life Technologies and Expression Analysis (LTEA) Assay for growth arrest and DNA damage 45 (GADD45G) using HepaRG (AID 2283499)
Method in brief: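 GADD45G transcript level by qRT-PCR (housekeeping-normalized: ACTB, GAPDH, POLR2A) after 48 h chemical treatment of a single HepaRG lot in serum-free induction medium; eight-point half-log series up to 100 uM in 0.5% DMSO, duplicates, up- or down-regulation scored.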

[10] = read-out: Glutamate-cysteine ligase regulatory (GCLM), GCLM (gene 2730); assay: LTEA_HepaRG_GCLM: Life Technologies and Expression Analysis (LTEA) Assay for Glutamate-cysteine ligase regulatory (GCLM) using HepaRG (AID 2283500)
Method in brief: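 Endpoint is GCLM transcript level by qRT-PCR, normalized to three housekeeping genes, after 48 h chemical exposure of human HepaRG cells (0.5% DMSO vehicle, top 100 uM, half-log dilutions). Fitting was bidirectional relative to DMSO.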

[11] = read-out: Glutathione S-transferase M3 (GSTM3), GSTM3 (gene 2947); assay: LTEA_HepaRG_GSTM3: Life Technologies and Expression Analysis (LTEA) Assay for Glutathione S-transferase M3 (GSTM3) using HepaRG (AID 2283501)
Method in brief: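 GSTM3 transcript levels came from Fluidigm TaqMan qRT-PCR normalized to three housekeeping genes, fitted in both directions against DMSO. HepaRG cultures received chemicals for 48 h in serum-free induction medium (0.5% DMSO), 8 half-log concentrations up to 100 uM, duplicate.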

[12] = read-out: Heat shock 70 kDa protein 1 (HSPA1A), gene 3303; assay: LTEA_HepaRG_HSPA1A: Life Technologies and Expression Analysis (LTEA) Assay for Heat shock 70 kDa protein 1 (HSPA1A) using HepaRG (AID 2283502)
Method in brief: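 Cells were plated and cultured for 48 h, then switched to serum-free induction medium. Chemicals were added at eight half-log concentrations up to 100 uM for 48 h. RNA was then isolated and HSPA1A measured by qRT-PCR with bidirectional curve fitting against DMSO.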

[13] = read-out: Hypoxia-inducible factor 1-alpha (Homo sapiens) (UniProt Q16665); assay: LTEA_HepaRG_HIF1A: Life Technologies and Expression Analysis (LTEA) Assay for Hypoxia-inducible factor 1 (HIF1A) Trancription factor using HepaRG (AID 2283503)
Method in brief: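 HIF1A transcript level read by qRT-PCR (ACTB, GAPDH, POLR2A normalization) after 48 h chemical exposure of HepaRG cultures. Eight half-log concentrations, top 100 uM, 0.5% DMSO vehicle, duplicates; bidirectional curve fit against DMSO baseline.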

[14] = read-out: Pro-epidermal growth factor (Homo sapiens) (UniProt P01133); assay: LTEA_HepaRG_EGF: Life Technologies and Expression Analysis (LTEA) Assay for Epidermal growth factor (EGF) using HepaRG (AID 2283489)
Method in brief: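 EGF transcript measured by Fluidigm TaqMan qRT-PCR with three housekeeping genes for normalization, 48 h after dosing HepaRG cultures in duplicate (top 100 uM, half-log steps, 0.5% DMSO vehicle). Gain or loss relative to DMSO fitted.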

[15] = read-out: Cytochrome P450 4A22 (Homo sapiens) (UniProt Q5TCH4); assay: LTEA_HepaRG_CYP4A22: Life Technologies and Expression Analysis (LTEA) Assay for Cytochrome P450 4A22 (CYP4A22) using HepaRG (AID 2283495)
Method in brief: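 Gene expression measured by qRT-PCR against three housekeeping genes (ACTB, GAPDH, POLR2A), with gain or loss fitted relative to 0.5% DMSO vehicle. HepaRG cultures received 48 h chemical treatment, top concentration 100 uM, half-log steps, duplicate wells.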

[16] = read-out: Cytochrome P450 7A1 (Homo sapiens) (UniProt P22680); assay: LTEA_HepaRG_CYP7A1: Life Technologies and Expression Analysis (LTEA) Assay for Cytochrome P450 7A1 (CYP7A1) using HepaRG (AID 2283496)
Method in brief: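 HepaRG, 48 h exposure, 8-pt half-log series from 100 uM, 0.5% DMSO vehicle, duplicates. Readout: TaqMan qRT-PCR mRNA vs three housekeeping genes; bidirectional curve fit against DMSO baseline.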

Measured: AC50

Cytochrome P450 3A7 (Homo sapiens), sequence (P24462 whole entry, looked up): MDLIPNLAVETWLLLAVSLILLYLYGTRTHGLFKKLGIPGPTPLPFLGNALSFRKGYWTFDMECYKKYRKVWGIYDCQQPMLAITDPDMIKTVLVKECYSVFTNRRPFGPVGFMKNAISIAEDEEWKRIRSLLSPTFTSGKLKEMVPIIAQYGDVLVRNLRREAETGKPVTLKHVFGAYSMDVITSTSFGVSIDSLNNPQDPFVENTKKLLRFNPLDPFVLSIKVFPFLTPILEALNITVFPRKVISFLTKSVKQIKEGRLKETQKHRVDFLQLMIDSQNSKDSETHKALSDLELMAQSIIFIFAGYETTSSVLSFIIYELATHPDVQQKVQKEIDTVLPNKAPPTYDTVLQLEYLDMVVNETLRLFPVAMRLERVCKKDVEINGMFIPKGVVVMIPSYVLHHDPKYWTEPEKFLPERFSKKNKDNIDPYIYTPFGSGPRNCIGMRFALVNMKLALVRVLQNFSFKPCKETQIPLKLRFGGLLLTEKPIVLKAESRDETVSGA
Cytochrome P450 3A4 (Homo sapiens), sequence (P08684 whole entry, looked up): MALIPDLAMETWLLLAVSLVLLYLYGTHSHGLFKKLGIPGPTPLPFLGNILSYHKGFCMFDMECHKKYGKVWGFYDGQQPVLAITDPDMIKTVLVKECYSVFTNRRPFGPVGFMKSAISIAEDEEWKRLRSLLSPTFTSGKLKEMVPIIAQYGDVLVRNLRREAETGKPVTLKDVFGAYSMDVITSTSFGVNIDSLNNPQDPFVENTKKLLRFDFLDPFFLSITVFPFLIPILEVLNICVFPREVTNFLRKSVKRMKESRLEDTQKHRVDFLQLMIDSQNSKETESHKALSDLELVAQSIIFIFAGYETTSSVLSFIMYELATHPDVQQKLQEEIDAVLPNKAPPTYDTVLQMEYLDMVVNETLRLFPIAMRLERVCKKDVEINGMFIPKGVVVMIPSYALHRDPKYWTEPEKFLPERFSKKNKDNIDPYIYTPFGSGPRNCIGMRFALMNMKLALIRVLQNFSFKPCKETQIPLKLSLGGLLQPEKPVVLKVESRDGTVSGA
Hypoxia-inducible factor 1-alpha (Homo sapiens), sequence (Q16665 whole entry, looked up): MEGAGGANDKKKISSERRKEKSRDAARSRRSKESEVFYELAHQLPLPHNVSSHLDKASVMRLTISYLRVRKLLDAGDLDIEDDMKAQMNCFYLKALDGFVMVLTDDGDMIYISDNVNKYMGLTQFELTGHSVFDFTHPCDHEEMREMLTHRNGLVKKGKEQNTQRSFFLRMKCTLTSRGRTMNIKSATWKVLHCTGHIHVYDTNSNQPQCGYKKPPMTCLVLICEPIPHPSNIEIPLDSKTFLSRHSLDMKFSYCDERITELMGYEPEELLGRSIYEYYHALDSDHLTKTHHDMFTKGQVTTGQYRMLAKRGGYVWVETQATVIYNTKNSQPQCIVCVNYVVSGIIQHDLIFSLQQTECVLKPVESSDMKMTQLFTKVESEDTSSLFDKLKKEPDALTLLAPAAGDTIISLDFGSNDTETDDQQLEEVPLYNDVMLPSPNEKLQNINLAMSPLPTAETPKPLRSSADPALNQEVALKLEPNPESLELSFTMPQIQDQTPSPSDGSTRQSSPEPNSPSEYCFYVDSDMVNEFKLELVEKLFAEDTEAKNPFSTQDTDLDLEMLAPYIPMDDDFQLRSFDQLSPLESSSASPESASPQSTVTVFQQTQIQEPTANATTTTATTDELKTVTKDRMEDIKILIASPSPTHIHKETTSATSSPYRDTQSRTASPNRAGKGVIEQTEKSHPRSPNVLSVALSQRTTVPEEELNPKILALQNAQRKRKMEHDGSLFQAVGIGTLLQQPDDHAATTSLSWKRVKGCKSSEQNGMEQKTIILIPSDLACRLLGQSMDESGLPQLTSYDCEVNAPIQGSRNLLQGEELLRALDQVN

O=[Si]=O
not listed: [14] | [15] | [16]
inactive: all other assays above

CCCCCCCCCCCCCCCCO
active: CYP2E1 (gene 1571) 50 µM | CYP4A11 (gene 1579) 16.8 µM | [4] 0.102 µM | [16] 50 µM
not listed: [2]
inactive: all other assays above

O=Cc1ccccc1C=O
not listed: [5] | [16]
inactive: all other assays above

O=C(O)CC(O)(CC(=O)O)C(=O)O
not listed: [5] | [16]
inactive: all other assays above

O=C1CCCCC1
not listed: [5] | [16]
inactive: all other assays above

CCCC(=O)O
not listed: [2]
inactive: all other assays above

CN(C)CCCN(C)CCCN(C)C
not listed: [2] | [16]
inactive: all other assays above
